Source: PubChem BioAssay
Pf apPOL inh = Pf-apPOL DNA polymerase inhibition | Recombinant Pf-apPOL, molecular beacon fluorescence, 1.5 h | inhibition, % at 10 µM | 210,000 tested, 0.25% active | AID 1794808
mHTT-CaM PPI inh = disrupts binding of mutant huntingtin to calmodulin | AlphaScreen His-mHTT/GST-CaM binding, luminescence | inhibition, % at 15 µM | P42858 | 190,000 tested, 3.6% active;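 note: 0% = both proteins with DMSO and 100% = one protein alone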
* = called active by the depositor; . = no result shown. Shown are actives, neighbours in structure and some others; about 3.5% of the full set was active somewhere. Cut-off read from the data, not from the text of the source: active = inhibition above about 50%; inactive = the rest.

SMILES | Pf apPOL inh | mHTT-CaM PPI inh
O=C(Nc1ccc(Cl)c(Cl)c1)c1cc2n(n1)C(C(F)(F)F)CC(c1cccs1)N2 (stereo unspecified) | -3 | 8
CCC1CCCCN1C/C=C/c1ccccc1[N+](=O)[O-] (stereo unspecified) | 0 | -8
COc1cc(Nc2ncc3c(n2)CCN(Cc2cccc(OC)c2OC)C3)cc(OC)c1 | -6 | 30
O=C(NCc1ccccn1)c1ccc2c(c1)NC(=O)C(N1CCCC1)S2 (stereo unspecified) | -11 | 58*
CC1=C(Br)C(=O)c2ccccc2C1=O | -4 | 17
O=C1c2ccccc2C(=O)c2c(O)ccc(O)c21 | -27 | 42
Cc1ccc([C@H]2C[C@H](O)[C@@H](n3cc(C4CC4)nn3)CN2Cc2cccs2)cc1 | -4 | 100*
Cc1nc(C)c(Cc2ccccc2)c(N2CCN(C(=O)C(C)C)CC2)n1 | 2 | 1
c1csc(C2=NN3C(C2)c2ccccc2OC3c2ccc3c(c2)OCO3)c1 (stereo unspecified) | 1 | 14
COCCn1cc2c3c(cccc31)CN(C(=O)c1ccc(Br)o1)CC2 | -7 | 76*
CC(C(=O)Nc1cc(Cl)ccc1C#N)n1nc(-c2ccc(F)cc2)ccc1=O (stereo unspecified) | -6 | -5
CC(=O)N1CCN(CC(=O)N2N=C(c3ccccc3)CC2c2ccc(C)cc2)CC1 (stereo unspecified) | -5 | 64*
COc1cccc(C=C2Oc3c(ccc4c3CN(Cc3ccccn3)CO4)C2=O)c1 | -33 | 99*
Cc1ccc(C2CC(c3ccccc3)=Nc3ccccc3S2)cc1 (stereo unspecified) | -7 | .
CCCn1c(C(=O)N(C)Cc2ccccc2)cc2sc(C)cc21 | -12 | 91*
COc1cccc(CNC(=O)N2CC3CCCN3c3ccccc32)c1 (stereo unspecified) | 0 | 66*
O=C(Nc1cccc(F)c1)C1CC(=O)N(CCc2c[nH]c3ccc(Cl)cc23)C1 (stereo unspecified) | 2 | 66*
Cc1ccc(NC(=O)Cn2ccc3c(=O)[nH]ccc32)cc1C | 31 | 16
COc1ccccc1Nc1nc(-c2ccccn2)cs1 | -7 | 97*
O=C1CCCc2oc3ccc(NS(=O)(=O)c4cc([N+](=O)[O-])ccc4Cl)cc3c21 | 10 | 27
COc1ccccc1Cn1cnc2c([nH]c3ccc(F)cc32)c1=O | 0 | 1
Nc1sc2c(c1-c1nn[nH]n1)CCCC2 | . | 90*
Cc1cccc(-c2nnc(C)c(N3CCC(C)CC3)n2)c1 | -1 | 42
COc1ccc(-c2nnc(-c3cccc([N+](=O)[O-])c3)o2)cc1 | 6 | -13
Cc1nc(C2CCN(Cc3cccs3)CC2)n[nH]1 | -4 | -10
SMILES | Pf apPOL inh | mHTT-CaM PPI inh
Cn1c(=O)c2c(nc(SCC(=O)c3ccc([N+](=O)[O-])cc3)n2C)n(C)c1=O | -8 | -1
CCN1CCn2cc(C(=O)NCc3ccc(C(F)(F)F)cc3)nc2C1 | -13 | 97*
CC1C(=O)N(c2ccc(Cl)cc2)CCN1C(=O)c1ccccc1Cl (stereo unspecified) | -2 | -7
COc1ccc(CNc2ccc(C)c(C)c2)cc1Br | -2 | 81*
CC(=O)c1ccc(S(=O)(=O)N2CCCC(C)(C(=O)NCc3ccc(F)cc3)C2)cc1 (stereo unspecified) | 2 | 6
Cc1ccccc1CNC(=O)c1ccc(NC(=O)C2CCC2)cc1N1CCOCC1 | 3 | 2
COc1cc2ccccc2cc1C(=O)Nc1onc2c1CCCC2 | -13 | -13
C=CCc1c(C)nc2nc(SCC(=O)Nc3cccc(Cl)c3)nn2c1C | -7 | 31
COc1cccc(CN2CCc3c(cc(C(=O)Nc4cc(OC)cc(OC)c4)n3C)C2)c1 | -2 | 62*
O=C1C(=O)N(Cc2c(F)cccc2Cl)c2ccc(Br)cc21 | 0 | 66*
COc1cc(C=Nc2ccc(Nc3ccccc3)cc2)ccc1O | -4 | 92*
N#CC1=C(N)Oc2cc(N)ccc2C1c1cc(Br)cs1 (stereo unspecified) | -2 | 13
CCCC(=O)N1CCCC(c2ccnc(Nc3ccccc3C)n2)C1 (stereo unspecified) | -4 | 6
O=C(NCCN1CCN(c2ccc(Cl)cc2)CC1)NC1CC1 | -4 | -7
Oc1cccc(C2c3cccn3CCCN2Cc2cc(Cl)ccc2O)c1 (stereo unspecified) | -2 | 100*
Cc1cc(N2CCOCC2)nc2ccc(NC(=O)/C=C/c3ccccc3Cl)cc12 | -3 | 38
CCSc1nnc(NC(=O)C2C3C=CC(O3)C2C(=O)O)s1 (stereo unspecified) | . | -9
Cc1ccc(-c2ccc(/C=C/[N+](=O)[O-])o2)c(Br)c1 | 1 | 79*
COc1ccc(OC)c(/C=c2\sc3nc(-c4ccc(Br)cc4)nn3c2=O)c1 | 7 | -2
C(#Cc1ccccc1)CN1CCN(CC#Cc2ccccc2)CC1 | -1 | 16
CCCCC(=O)NC(c1ccccc1)c1cc(Cl)c2cccnc2c1O (stereo unspecified) | 11 | 22
O=C(c1ccsc1)N1CCCC1(CO)Cc1ccccc1 (stereo unspecified) | -2 | -2
Cc1nc2c(C(=O)N3CCCCC3)cnn2c(C)c1Cc1ccc(Cl)cc1 | 2 | 100*
O=C1C(=Cc2ccsc2)N2CCC1CC2 | -3 | .
O=C(NCC1(O)CCOCC1)C1CC=CCC1 (stereo unspecified) | -4 | 2
SMILES | Pf apPOL inh | mHTT-CaM PPI inh
COc1cccc(NC(=O)CSc2nnc(Cc3ccccc3)n2C)c1 | 0 | 73*
COc1ccc(CC2CCC(=NOC(=O)C3CCCCC3)CC2)cc1 (stereo unspecified) | 0 | .
COc1cc2c(cc1OC)C(C(=O)N1CC(C)CC(C)C1)C(c1ccccc1F)N(C)C2=O (stereo unspecified) | -7 | -5
COc1cc(CCN2C(=O)CCC2(C)C(=O)N2CCCC2)cc(OC)c1OC (stereo unspecified) | -1 | -1
CC(=O)c1cccc(NC(=O)Cc2c(C)nc(SCc3cccc(Cl)c3)[nH]c2=O)c1 | -5 | 51*
COc1cc2c(cc1OC)C(COc1cccc(C(F)(F)F)c1)N(C(=O)c1ccco1)CC2 (stereo unspecified) | -4 | 100*
CCN(CC)c1nc(OC)nc(C(N)=O)n1 | . | -6
COc1ccc(C2CCCN2C(=O)c2cc(-c3ccco3)on2)cc1 (stereo unspecified) | -1 | 3
COc1ccc(C2Oc3c(ccc4cc(OC)c(OC)cc34)-c3cc(OC)c(OC)cc32)cc1 (stereo unspecified) | . | 11
CC1(c2ccc(Br)cc2)NC(=O)CS1 (stereo unspecified) | -6 | 85*
CC1CN(C(=O)Cc2ccc(Cl)cc2)c2ccccc2NC1=O (stereo unspecified) | -6 | -16
O=[N+]([O-])c1cccnc1N1CCOCC1 | -8 | -6
O=C(Nc1cccnc1)c1ccc(-c2cccc([N+](=O)[O-])c2)o1 | 2 | 22
CC(C)(C)OC(=O)Cn1cnc2c(-c3ccc(Cl)cc3)csc2c1=O | -4 | -30
O=C(NCCc1ccccc1)C1CCCN(C(=O)c2cccc(C(F)(F)F)c2)C1 (stereo unspecified) | 3 | 29
O=C1c2ccccc2C(=O)N1Cn1cc(-c2cccc(C(F)(F)F)c2)nn1 | 2 | -3
C[C@@H](c1ccccc1)N1C[C@H](COCc2ccccc2)Oc2cc(N3CC[C@H](O)C3)ccc2S1(=O)=O | -8 | 48
